Records with an inconclusive call do not appear. Activity calls are given as the source filed them. The call rests on the fitted dose curve; in most records, active means well fitted inhibition curve with a large enough effect; inconclusive means small, poorly fitted or top-dose-only effect; inactive means flat fitted curve, though single readings scatter.

This note sets out measurements from PubChem BioAssay (NCATS).

The subject of this assay is CRL-7250. In words: qHTS assay to identify novel small-molecules to repurpose for Merkel cell carcinoma treatment (AID 1296009). Further: nearly all actives have a fitted effect of over 60% in size. Particulars: MCC and control cell lines, CellTiter-Glo viability, 72 h; at 44.8 µM (top of the series) unless noted. Put shortly:
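qHTS format: cells treated with library compounds in DMSO across 8 (NPC) or 11 (MIPE) concentrations. Readout after 72 hr at 37 degree celsius was CellTiter-Glo luminescence.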
For orientation: In qHTS, concentration-response curves come from the screen itself.
Take `Cc1[nH]c(=O)c(C#N)cc1-c1ccc2nccn2c1`: the outcome was inactive.

For the compound `Cn1cnc2c1c(=O)[nH]c(=O)n2C`, the outcome was inactive.

For the compound `CCC(=O)O[C@]1(C(=O)COC)[C@@H](C)C[C@H]2[C@@H]3CCC4=CC(=O)C=C[C@]4(C)C3(F)[C@@H](O)C[C@@]21C` (stereo partly specified), the result was inactive.

`CCCCOc1cc(C(=O)OCCN(CC)CC)ccc1N`: the result was inactive.

As for `CCCCNc1cc(C(=O)O)cc(S(N)(=O)=O)c1Oc1ccccc1`, the result was inactive.

With `Cc1nnc(C(=O)NC(C)(C)c2nc(C(=O)NCc3ccc(F)cc3)c(O)c(=O)n2C)o1`, the compound was called inactive.

Turning to `NCCc1cnc[nH]1`, the call was inactive.

As to `Nc1ccc(N=Nc2ccccc2)c(N)n1`, the result was inactive.

On to `CCOc1cc(N)c(Cl)cc1C(=O)NCC1CN(Cc2ccc(F)cc2)CCO1` (stereo unspecified), for which the result was inactive.

On to `Cc1ccc(Nc2c(F)cccc2Cl)c(CC(=O)O)c1`, for which the result was inactive.

In the case of `CC(C)(C)c1ccc(C(=O)CCCCl)cc1`, the result was inactive.

In the case of `COc1ccccc1OC(=O)Oc1ccccc1OC`, the call was inactive.

`O=c1[nH]c(=O)c2ccccc2o1`: the outcome was inactive.

Regarding `NCCNC(=O)c1ccc(Cl)cn1`, the compound was called inactive.

In the case of `COc1cc(NS(=O)(=O)c2ccc(N)cc2)ncn1`, the compound was classed as inactive.

On to `CN1CCCCC1CCN1c2ccccc2Sc2ccc(S(C)=O)cc21` (stereo unspecified), for which the call was inactive.

On to `CC(C)NCC(O)COc1ccc(COCCOC(C)C)cc1` (stereo unspecified), for which the compound was classed as inactive.

`Cc1c(N(C)C)c(=O)n(-c2ccccc2)n1C`: the compound was classed as inactive.

On to `COc1ccc(-c2nc3ccc(C4=NNC(=O)CC4C)cc3[nH]2)cc1` (stereo unspecified), for which the compound was called inactive.

For the compound `COc1cccc(N(C)C(=S)Oc2ccc3c(c2)CCCC3)n1`, the result was inactive.

With `CCNC(=O)NCc1cccc(Cl)c1`, the outcome was inactive.
